Measurements taken from PubChem BioAssay AID1159580 (chemical genetic matrix, 2015).
Values joined by “and” are separate entries in the source; they are usually repeats but may differ in a detail not shown here. Equal values may be shown once. About 2,000 (36%) of roughly 5,500 compounds were called active. About 18% were inconclusive and are not listed. Rule as the data show it: active = normalized growth mostly below about 0.91 (no sharp cut-off); inconclusive = no clear call, values can overlap the other calls; inactive = mostly above about 0.92. The list shows a part of the results. Some compounds were tested as several samples or in several runs, with calls that do not always agree.

Experiment: chemical genetic growth profiling, strain panel (AID 1159580);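 also: tested at 20 µM; growth read once vehicle control cultures reached saturation at 30 °C; 1 = growth at the plate median or of vehicle wells; lower values mean less growth of the strain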
Details: growth OD

Measured: normalized growth

CSc1ccc2c(c1)N(CCC1CCCCN1C)c1ccccc1S2 (stereo not given)
0.123 (active) and 0.981 (inactive): S. cerevisiae deletion strains, locus YMR307W, strain GAS1, stronger effect = lower value
inactive: S. cerevisiae deletion strains, locus YKL009W, strain mrt4, stronger effect = lower value 0.978 | S. cerevisiae deletion strains, locus YKL068W, stronger effect = lower value 1.01 | S. cerevisiae deletion strains, locus YKL085W, strain MDH1 (second series), stronger effect = lower value 1 | S. cerevisiae deletion strains, locus YKL085W, strain MDH1, stronger effect = lower value 1 | S. cerevisiae deletion strains, locus YKL160W, strain elf1, stronger effect = lower value 0.937 | S. cerevisiae deletion strains, locus YKR026C, strain gcn3, stronger effect = lower value 1.02 | S. cerevisiae deletion strains, locus YKR091W, strain srl3, stronger effect = lower value 1.03 | S. cerevisiae deletion strains, locus YLL001W, strain dnm1, stronger effect = lower value 0.964 | S. cerevisiae deletion strains, locus YLL026W, stronger effect = lower value 0.981 | S. cerevisiae deletion strains, locus YLL041C, strain sdh2, stronger effect = lower value 0.976 | S. cerevisiae deletion strains, locus YLR027C, strain aat2, stronger effect = lower value 0.946 | S. cerevisiae deletion strains, locus YLR113W, strain HOG1, stronger effect = lower value 0.996 | S. cerevisiae deletion strains, locus YLR221C, strain rsa3, stronger effect = lower value 0.932 | S. cerevisiae deletion strains, locus YLR258W, strain gsy2, stronger effect = lower value 0.941 | S. cerevisiae deletion strains, locus YLR262C, strain YPT6 (second series), stronger effect = lower value 1.1 | S. cerevisiae deletion strains, locus YLR320W, strain mms22, stronger effect = lower value 1 | S. cerevisiae deletion strains, locus YLR357W, strain rsc2, stronger effect = lower value 0.996 | S. cerevisiae deletion strains, locus YLR370C, strain arc18, stronger effect = lower value 0.962 | S. cerevisiae deletion strains, locus YLR384C, strain iki3, stronger effect = lower value 0.984 | S. cerevisiae deletion strains, locus YML120C, strain ndi1, stronger effect = lower value 0.971 | S. cerevisiae deletion strains, locus YMR078C, strain ctf18, stronger effect = lower value 1.04 | S. cerevisiae deletion strains, locus YMR125W, strain sto1, stronger effect = lower value 0.95 | S. cerevisiae deletion strains, locus YMR129W, stronger effect = lower value 0.977 | S. cerevisiae deletion strains, locus YMR205C, strain PFK2, stronger effect = lower value 0.966 | S. cerevisiae deletion strains, locus YNL071W, strain lat1, stronger effect = lower value 1.05 | S. cerevisiae deletion strains, locus YNL128W, strain TEP1, stronger effect = lower value 1 | S. cerevisiae deletion strains, locus YNL175C, strain NOP13, stronger effect = lower value 1.07 | S. cerevisiae deletion strains, locus YNL183C, strain NPR1, stronger effect = lower value 0.944 | S. cerevisiae deletion strains, locus YNL197C, strain WHI3, stronger effect = lower value 1.05 | S. cerevisiae deletion strains, locus YNL248C, strain rpa49, stronger effect = lower value 0.978 | S. cerevisiae deletion strains, locus YNL250W, strain rad50, stronger effect = lower value 1 | S. cerevisiae deletion strains, locus YNL271C, strain bni1, stronger effect = lower value 1 | S. cerevisiae deletion strains, locus YNL298W, strain CLA4, stronger effect = lower value 1 | S. cerevisiae deletion strains, locus YNL322C, strain KRE1 (second series), stronger effect = lower value 1.04 | S. cerevisiae deletion strains, locus YNR049C, strain mso1, stronger effect = lower value 0.968 | S. cerevisiae deletion strains, locus YOL012C, strain htz1 0.211 | S. cerevisiae deletion strains, locus YOR001W, strain rrp6, stronger effect = lower value 0.956 | S. cerevisiae deletion strains, locus YOR070C, strain gyp1, stronger effect = lower value 0.948 | S. cerevisiae deletion strains, locus YOR080W, strain dia2, stronger effect = lower value 0.976 | S. cerevisiae deletion strains, locus YOR083W, strain WHI5, stronger effect = lower value 0.915 | S. cerevisiae deletion strains, locus YOR106W, strain vam3, stronger effect = lower value 0.88 | S. cerevisiae deletion strains, locus YOR231W, strain MKK1, stronger effect = lower value 1 | S. cerevisiae deletion strains, locus YOR265W, strain rbl2, stronger effect = lower value 0.961 | S. cerevisiae deletion strains, locus YOR270C, strain vph1, stronger effect = lower value 0.866 | S. cerevisiae deletion strains, locus YOR290C, strain snf2, stronger effect = lower value 0.981 | S. cerevisiae deletion strains, locus YPL078C, strain atp4, stronger effect = lower value 0.989 | S. cerevisiae deletion strains, locus YPL106C, strain sse1, stronger effect = lower value 1.02 | S. cerevisiae deletion strains, locus YPL240C, strain hsp82, stronger effect = lower value 0.98 | S. cerevisiae deletion strains, locus YPL256C, strain CLN2, stronger effect = lower value 0.975 | S. cerevisiae deletion strains, locus YPR141C, strain kar3, stronger effect = lower value 1.02
active: S. cerevisiae deletion strains, locus YJR075W, strain HOC1, stronger effect = lower value 0.823 | S. cerevisiae deletion strains, locus YKL190W, strain CNB1, stronger effect = lower value 0.0633 | S. cerevisiae deletion strains, locus YKR001C, strain vps1, stronger effect = lower value 0.0672 | S. cerevisiae deletion strains, locus YLR039C, strain RIC1, stronger effect = lower value 0.175 | S. cerevisiae deletion strains, locus YLR058C, strain SHM2, stronger effect = lower value 0.0859 | S. cerevisiae deletion strains, locus YLR102C, strain apc9, stronger effect = lower value 0.176 | S. cerevisiae deletion strains, locus YLR262C, strain YPT6, stronger effect = lower value 0.155 | S. cerevisiae deletion strains, locus YLR268W, strain sec22, stronger effect = lower value 0.122 | S. cerevisiae deletion strains, locus YLR330W, strain CHS5, stronger effect = lower value 0.0954 | S. cerevisiae deletion strains, locus YLR342W, strain FKS1 (second series), stronger effect = lower value 0.07 | S. cerevisiae deletion strains, locus YLR342W, strain FKS1, stronger effect = lower value 0.866 | S. cerevisiae deletion strains, locus YLR371W, strain rom2, stronger effect = lower value 0.116 | S. cerevisiae deletion strains, locus YLR418C, strain cdc73, stronger effect = lower value 0.155 | S. cerevisiae deletion strains, locus YML016C, strain PPZ1, stronger effect = lower value 0.0677 | S. cerevisiae deletion strains, locus YML032C, strain rad52, stronger effect = lower value 0.484 | S. cerevisiae deletion strains, locus YML124C, strain tub3, stronger effect = lower value 0.282 | S. cerevisiae deletion strains, locus YMR058W, strain fet3, stronger effect = lower value 0.859 | S. cerevisiae deletion strains, locus YMR223W, strain ubp8, stronger effect = lower value 0.142 | S. cerevisiae deletion strains, locus YMR231W, strain pep5, stronger effect = lower value 0.32 | S. cerevisiae deletion strains, locus YMR263W, strain SAP30, stronger effect = lower value 0.569 | S. cerevisiae deletion strains, locus YNL067W, strain RPL9B, stronger effect = lower value 0.221 | S. cerevisiae deletion strains, locus YNL153C, strain GIM3, stronger effect = lower value 0.0926 | S. cerevisiae deletion strains, locus YNL209W, strain ssb2, stronger effect = lower value 0.856 | S. cerevisiae deletion strains, locus YNL224C, strain SQS1, stronger effect = lower value 1.11 [resistant] | S. cerevisiae deletion strains, locus YNL233W, strain BNI4, stronger effect = lower value 0.0906 | S. cerevisiae deletion strains, locus YNL307C, strain MCK1, stronger effect = lower value 0.1 | S. cerevisiae deletion strains, locus YNL322C, strain KRE1, stronger effect = lower value 0.0818 | S. cerevisiae deletion strains, locus YNR052C, strain pop2, stronger effect = lower value 0.133 | S. cerevisiae deletion strains, locus YOL006C, strain TOP1, stronger effect = lower value 0.115 | S. cerevisiae deletion strains, locus YOL147C, strain pex11, stronger effect = lower value 0.176 | S. cerevisiae deletion strains, locus YOR061W, strain CKA2, stronger effect = lower value 0.0575 | S. cerevisiae deletion strains, locus YOR069W, strain VPS5, stronger effect = lower value 0.36 | S. cerevisiae deletion strains, locus YOR083W, strain WHI5 (second series), stronger effect = lower value 0.774 | S. cerevisiae deletion strains, locus YOR136W, strain idh2, stronger effect = lower value 0.139 | S. cerevisiae deletion strains, locus YOR144C, strain elg1, stronger effect = lower value 0.541 | S. cerevisiae deletion strains, locus YOR184W, strain ser1, stronger effect = lower value 0.128 | S. cerevisiae deletion strains, locus YOR316C, strain cot1, stronger effect = lower value 0.132 | S. cerevisiae deletion strains, locus YPL051W, strain arl3, stronger effect = lower value 0.881 | S. cerevisiae deletion strains, locus YPR119W, strain clb2, stronger effect = lower value 0.31 | S. cerevisiae deletion strains, locus YPR163C, strain tif3, stronger effect = lower value 0.0768 | S. cerevisiae deletion strains, locus YPR167C, strain met16, stronger effect = lower value 0.196 | S. cerevisiae deletion strains, strain wtn01, stronger effect = lower value 0.0859 | S. cerevisiae strains, strain wild type, stronger effect = lower value 0.0579
0.107 (active) and 0.972 (inactive): S. cerevisiae deletion strains, locus YPL241C, strain CIN2, stronger effect = lower value
